# Data published in ChEMBL document CHEMBL1201862, “PubChem BioAssay data set” (2004).
# Among all 57,000 […] or so, about 2,900 (5.1%) were called active. No stated cut-off is given here; in the data, active = GI50 up to about 1.1 µM and inactive = higher. These entries were drawn from the full list. Results with a measured potency or affinity are listed apart.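 Values below derive from 48-hour exposures of cells grown in 96-well plates, with endpoints linearly interpolated between the two concentrations bracketing the appropriate inhibition level. GI50 = concentration required for 50% inhibition of growth.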
# Tested on: SNB-19
# Experiment: NCI tumour cell line growth inhibition, 48 h
row,Substance,GI50
1,"[Bis(aminomethyl)ethylmethylsilane]tetrachloroplatinum(IV), CHEMBL2146192",5.37 µM
2,"[Bis(aminomethyl)tetramethylenesilane]tetrachloropaltinum(IV), CHEMBL2146189",12.9 µM
3,"[Bis(aminomethyl)diethylsilane]tetrachloroplatinum(IV), CHEMBL2146203",4.05 µM
4,"[Bis(aminomethyl)tetramethylenesilane]dichloropaltinum(II), CHEMBL2146205",47.5 µM
5,"mu-(1,7-nanodiamine-N,N')bis-(cis-aminedichloroplatimum (II)), CHEMBL2146215",39.1 µM
6,"[Bis(aminomethyl)pentamethylenesilane]dichloropaltinum(II), CHEMBL2146202",2.79 µM
7,"[Bis(aminomethyl)dimethylsilane]tetrachloroplatinum(IV), CHEMBL2146190",8.77 µM
8,"CISPLATIN, CHEMBL11359",3.19 µM
9,"[Bis(aminomethyl)pentamethylenesilane]tetrachloropaltinum(IV), CHEMBL2146204",8.02 µM
10,"cis-Bis[[(trimethylsilyl)methyl]amino]tetrachloroplatinum(IV), CHEMBL2146191",12.4 µM
11,"[Bis(aminomethyl)dimethylsilane]dichloroplatinum (II), CHEMBL2146201",24.4 µM
